From ChEMBL document CHEMBL4513216, “Probing the Open Global Health Chemical Diversity Library for Multistage-Active Starting Points for Next-Generation Antimalarials” (ACS Infect Dis, 2020)
Among all 69,000 compounds or so, about 8,600 (12%) showed an effect of 50% or more. The sample as a whole holds a higher share of strong results than the screen did.

test system: Plasmodium berghei; experiment: Screen against P. berghei liver stage (PbLuc), transformed with Luciferase, at 10uM; assay type: functional, HepG2; conditions: tested at 10 uM

Compound | INHIBITION
CCOC(=O)C1CCN(C(=O)c2cc(Br)ccc2-n2cnnn2)CC1 | 17.6%
CCc1nc2ccccc2n1C(CC)C(=O)N(C)Cc1nc(C)c[nH]1 (stereo not drawn) | 12.9%
CCCc1cc(=O)[nH]c(-c2ccccc2CN(C)CCn2cccn2)n1 | 16.1%
Cc1ncc(C(=O)NC2CCN(CCOc3ccc(Br)cc3)CC2)s1 | 88.6%
Cc1ccoc1C1=NNC(=CN2CCn3c(nnc3C3CC3)C2)O1 | 5.97%
CSc1ccc(C(C(=O)O)N2CCC(CO)CC2)cc1 (stereo not drawn) | 53.9%
COCCN1CCN(Cc2coc(-c3ccccc3Cl)n2)CC1 | 63.8%
COCCn1ccc(=O)c(OCC(=O)Nc2ccc(OC)c(Cl)c2)c1C | -38%
COc1ccc(-n2ncc(C(C)NCc3cnc(SC)nc3)c2C)cc1 (stereo not drawn) | 7.6%
CCOCC1CN(CCc2ccccc2)Cc2c1cnn2C (stereo not drawn) | 50%
O=C(c1ccc2c(c1)OCCCO2)N1CCCC(n2ccnc2)C1 (stereo not drawn) | 42%
CCOC(C)c1nccn1Cc1noc(CC)n1 (stereo not drawn) | 8.41%
Cn1cc(N2CC3(CCN(Cc4nccn4C)C3)CC2=O)cn1 (stereo not drawn) | 14.8%
Cc1nn(C)c(N(C)C)c1CNCCCNS(C)(=O)=O | -66.8%
c1cnc(N2CCC3(CCN(CC4CCCC4)CC3)C2)nc1 | 28.4%
CC(C)C(=O)N1CCc2onc(C(=O)NCCN(C)C)c2C1 | 39.4%
CN1CCC(c2n[nH]c3ncccc23)C1 (stereo not drawn) | -10.5%
CN(C)S(=O)(=O)N1CC(c2nc(N)ncc2-c2ccc(F)cc2)C1 | -20.6%
CCCNc1ncc(CN2CCOC(Cc3cccc(F)c3)C2)cn1 (stereo not drawn) | -45%
O=C(Cc1ccc(F)cc1)N1CCCCC1c1ccn2ccnc2n1 (stereo not drawn) | 7.39%
CN(Cc1ccccc1)c1cnn(CC2COCCO2)c(=O)c1 (stereo not drawn) | 28.2%
CN(C)C(=O)N1C[C@H]2CC[C@@H](C1)N(Cc1nnc(C3CC3)o1)C2 | 28%
CC(C)c1nc2n(n1)CC(NCc1ncc(C(C)(C)C)o1)CC2 (stereo not drawn) | -33.9%
CCn1nc2c(cc1=O)CN(Cc1nc(C)c3ccccc3n1)CC2 | -3.72%
Cc1nnc(CN(C)C2CCN(Cc3nnc(C4CCC4)o3)C2)n1C (stereo not drawn) | 40.9%
COc1ccc(-n2nnnc2C(C)(C)Nc2ccc(C)cc2C)cc1 | 77.7%
CC(C)c1ccc(C(C)N2CCCN(C(N)=O)CC2)cc1 (stereo not drawn) | -18.7%
COc1cc(CN(CCCN(C)C)Cc2ccccn2)cc2c1OCO2 | 18.9%
